Tests used:
[1] = tested on: Botulinum neurotoxin type F light chain protease (Clostridium botulinum); experiment: Botulinum neurotoxin type F light chain protease inhibition, multiplex microsphere flow cytometry, validation set (AID 588459); settings: multiplex microsphere protease substrate cleavage assay, at 10 µM, stronger effect = higher value
[2] = molecular target: Botulinum neurotoxin type A (Clostridium botulinum) (UniProt P0DPI0); experiment: BoNT/A light chain protease inhibitors, biochemical, multiplex microsphere flow cytometry, validation set (AID 588460); settings: at 10 µM, stronger effect = higher value
[3] = molecular target: Lethal factor (Bacillus anthracis) (UniProt P15917); experiment: Lethal factor protease inhibitors, Bacillus anthracis, multiplex microsphere cleavage assay, validation set (AID 588461); settings: flow cytometry, at 10 µM, stronger effect = higher value

Measured: inhibition

CC(=O)Oc1ccc2occ(/C=N/c3cc(=O)[nH]c(=S)[nH]3)c(=O)c2c1
inactive: [1] 2% | [2] 0.7% | [3] -4.2%

COc1ccc2[nH]cc(C(=O)CCl)c2c1
inactive: [1] -3.7% | [2] -1.3% | [3] -5.3%

CC1(C)CC(CC(=O)Nc2nccs2)(c2ccccc2)CCO1 (configuration not stated)
inactive: [1] 3.8% | [2] 0.5% | [3] -1.9%

O=C(CCC(=O)c1cccs1)c1cccs1
inactive: [1] 3.2% | [2] -1.4% | [3] -3.3%

Cc1ccnc2c1NC(=O)c1cccnc1N2C1CC1
inactive: [1] 0.7% | [2] -0.1% | [3] -4.5%

CN(C)CCC(c1ccc(Br)cc1)c1ccccn1 (configuration not stated)
inactive: [1] 1.3% | [2] -0.7% | [3] -8.1%

COc1ccc(C2C3=C(CC(C)(C)CC3=O)N(C)C3=C2C(=O)CC(C)(C)C3)cc1
inactive: [1] 2% | [2] 0.4% | [3] -5.6%

C[N+](C)(C)CCCCCCCCCC[N+](C)(C)C
inactive: [1] -0.3% | [2] -0.8% | [3] -5.3%

COc1cc2c3c(c1)C(C)CC(C)(C)N3C(=O)C2=O (configuration not stated)
inactive: [1] -6.7% | [2] -1.3% | [3] -5.6%

CC(=O)N(CCC(Cc1ccccc1)c1ccc2c(c1)OCO2)Cc1ccc(Cl)cc1 (configuration not stated)
inactive: [1] 3.5% | [2] 0.1% | [3] -1%

C[C@H](NC(=O)Nc1ccccc1F)C(=O)O
inactive: [1] -3.8% | [2] -0.3% | [3] -3.2%

Cc1cc(-c2nn(-c3ccccc3F)cc2CN2CCC(O)CC2)c(C)s1
inactive: [1] -1.7% | [2] 0.2% | [3] -1.4%

COc1cc(OC)c(C(=O)CCCN2CCCC2)c(OC)c1
inactive: [1] 2.9% | [2] -0.9% | [3] -2.6%

Nc1cnn(C2OC(CO)C(O)C2O)c(=O)n1 (configuration not stated)
inactive: [1] 0.5% | [2] 0% | [3] -3.7%

COc1cc(NC(=O)COc2ccccc2)c(OC)cc1NC(C)=O
inactive: [1] -2.2% | [2] 1.2% | [3] -8.3%

Cc1c(CCOC(=O)CC23CC4CC(CC(C)(C4)C2)C3)sc[n+]1Cc1ccc([N+](=O)[O-])cc1
inactive: [1] -3.1% | [2] 1.6% | [3] -4.8%

COc1cc(C2NCCc3c2[nH]c2ccccc32)ccc1OC(C)C (configuration not stated)
inactive: [1] 1.4% | [2] -0.5% | [3] 4.3%

CC(C)CN(C)Cc1c(C(=O)N2CCc3ccccc3C2)nc2ccc(Cl)cn12
inactive: [1] 2.4% | [2] 0.6% | [3] 1%

COC(=O)c1[nH]c2ccc(F)cc2c1NC(=O)C1=COCCO1
inactive: [1] 0% | [2] 0.8% | [3] -4.9%

CN=C(NC#N)NCCSCc1nc[nH]c1C
inactive: [1] -0.4% | [2] 0.9% | [3] -3.5%

CC(C)(C)c1ccc(/C=C/C(=O)N2CCCCC2)cc1
inactive: [1] -0.4% | [2] -1.5% | [3] 4.7%

O=C(O)c1ccc(N2C(=O)/C(=C\c3ccccc3)N=C2c2ccccc2)cc1
inactive: [1] 1% | [2] -1.6% | [3] 4.4%

CCN(CCCCCN(C)C)Cc1cc2ccccc2o1
inactive: [1] 4.7% | [2] -1.1% | [3] 8.8%

COc1ccccc1/C=C/C(=O)OCCN1CCOCC1
inactive: [1] 3% | [2] -2.1% | [3] -6.7%

COc1ccc(C(=O)CC2OC(=O)c3c2ccc(OC)c3OC)cc1 (configuration not stated)
inactive: [1] 0.2% | [2] 0.7% | [3] 3.4%

CC1(C)O[C@@H]2C[C@H]3[C@@H]4C[C@H](F)C5=CC(=O)CC[C@]5(C)[C@H]4[C@@H](O)C[C@]3(C)[C@]2(C(=O)CO)O1
inactive: [1] 1.1% | [2] -0.8% | [3] 10.7%

Cc1ccc(S(=O)(=O)N2CCC(C(=O)N[C@@H](C)C(=O)NC3CCS(=O)(=O)C3)CC2)cc1 (some centres not stated)
inactive: [1] 2.1% | [2] 1.5% | [3] 11.8%

COc1cc(NC(=S)NC(=O)c2cccs2)ccc1NC(=O)C(C)C
inactive: [1] -2.2% | [2] 0.1% | [3] -4%

COc1ccc(C2NC(C(=O)O)Cc3c2[nH]c2ccccc32)cc1CN1CCN(c2ccc(F)cc2)CC1 (configuration not stated)
inactive: [1] 8.8% | [2] 0.4% | [3] 2.2%

From PubChem BioAssay
